The text below walks through data of the supplement of paper PMC6555819.

Common to all, as to test: PBM binding z-score (relative to random genomic background probes); higher = stronger binding; sequences stand for … in GC…GCGATTGACAGCGTAGAATGAAGG
Experiment [1] deals with FXR:RXRa (NR concentration 270 nM, RXRa partner concentration 90 nM). The essentials: (§1)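 Binding z-scores take random background probes as their reference. They come from custom Agilent 4×180K protein-binding microarrays incubated 1 h with ligand-free nuclear receptor dimers, with antibodies against each partner (one per run) detecting binding. Scanned fluorescence was regression-normalized.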

Experiment [2] relates to LXRa:RXRa (NR concentration 270 nM, RXRa partner concentration 90 nM). The essentials: as §1
Experiment [3] deals with LXRa homodimer (NR concentration 270 nM). The gist of the method: as §1
For experiment [4], the system named is LXRb:RXRa (NR concentration 270 nM, RXRa partner concentration 90 nM). The gist of the method: as §1
The test system of experiment [5] is LXRb homodimer (NR concentration 270 nM). The essentials:
as §1

The subject of experiment [6] is PPARa:RXRa (NR concentration 270 nM, RXRa partner concentration 90 nM). The gist of the method:
as §1

The test system of experiment [7] is PPARg:RXRa (NR concentration 180 nM, RXRa partner concentration 90 nM). The essentials:
as §1

Experiment [8] has as its system PPARg:RXRa 270nM:90nM, anti-RXR (NR concentration 270 nM, RXRa partner concentration 90 nM). The gist of the method: as §1
Experiment [9] deals with PPARg:RXRa 30nM:10nM, anti-RXR (NR concentration 30 nM, RXRa partner concentration 10 nM). The gist of the method:
as §1

In experiment [10] the test system is PPARg:RXRa 90nM:30nM, anti-RXR (NR concentration 90 nM, RXRa partner concentration 30 nM). The gist of the method:
as §1

Experiment [11] deals with PPARg:RXRa DBDmut IVT, anti-RXR (DBD mutation: RXRa K156A/R161A, NR concentration 270 nM, RXRa partner concentration 90 nM). The gist of the method: as §1
For experiment [12], the system named is PPARg:RXRa IVT, anti-PPARg (NR concentration 270 nM, RXRa partner concentration 90 nM). The gist of the method: as §1
The subject of experiment [13] is PPARg DBDmut:RXRa IVT, anti-PPARg (DBD mutation: PPARg1 K132A/R137A, NR concentration 270 nM, RXRa partner concentration 90 nM). The essentials:
as §1

In experiment [14] the test system is PPARg DBDmut IVT, anti-PPARg (DBD mutation: PPARg1 K132A/R137A, NR concentration 270 nM). The gist of the method: as §1
For experiment [15], the system named is PPARg homodimer (NR concentration 180 nM). The gist of the method: as §1
Experiment [16] deals with PXR:RXRa (NR concentration 270 nM, RXRa partner concentration 90 nM). The essentials: as §1
Experiment [17] has as its system PXR homodimer (NR concentration 270 nM). The gist of the method:
as §1

In experiment [18] the test system is RARa:RXR (NR concentration 270 nM, RXRa partner concentration 90 nM). The gist of the method:
as §1

In experiment [19] the test system is RARa homodimer (NR concentration 270 nM). The essentials:
as §1

In experiment [20] the test system is RARb:RXRa (NR concentration 270 nM, RXRa partner concentration 90 nM). The essentials: as §1

GGAACGAAGGCAAGTTGATAGCAGAGTTTGATGG: the PBM binding z-score in experiment [1] is -0.951; in experiment [2], -0.918; in [3] it was -0.858; in experiment [4], -1.13; in experiment [5] it was -1.2; in experiment [6], -0.649. Moreover, the PBM binding z-score in [7] is 0.469; in [8], -0.479; in experiment [9] it was -0.377; in [10], -0.674; in experiment [11] it was -0.11; in experiment [12] it was -0.659. In addition, the PBM binding z-score in experiment [13] was 0.0164; in experiment [14], -0.632; in experiment [15] it was -0.995; in experiment [16], -0.665; in experiment [17] it was -0.247; in experiment [18], -0.931. Also, the PBM binding z-score in [19] was -0.746; in [20] it was -0.503.

On to TCTGCTAGGTCAGTTGGTCAGCTCACGAGCTGCC, for which the PBM binding z-score is 1.02 in [1]; 0.925 in experiment [2]; -0.62 in experiment [3]; 0.62 in [4]; 0.255 in [5]; 1.53 in [6]. Further, the PBM binding z-score stood at 0.508 in experiment [7]; 1.87 in [8]; 1.28 in [9]; 1.87 in experiment [10]; 3.21 in experiment [11]; 3.07 in experiment [12]. Also, the PBM binding z-score in experiment [13] is 0.484; in [14], 0.713; in experiment [15], -0.202; in experiment [16], 0.341; in experiment [17], -1.06; in experiment [18], 0.601. The PBM binding z-score in [19] was -1.19; in experiment [20], 3.18.

GCTAGTTCGTCAGTAAAAGGTCACACACCGGTCG: the PBM binding z-score in experiment [1] came to 3.31; in [2] it was 4.47; in experiment [3], 4.75; in experiment [4], 4.05; in experiment [5], 0.683; in experiment [6], 4.56. For the same sequence, the PBM binding z-score in [7] was 1.96; in [8], 3.56; in [9] it was 1.55; in experiment [10] it was 3.22; in experiment [11] it was 0.269; in experiment [12], 1.84. The PBM binding z-score came out at 0.221 in experiment [13]; 0.516 in experiment [14]; 5.83 in experiment [15]; 5.56 in experiment [16]; 1.64 in [17]; 6.4 in experiment [18]. Moreover, the PBM binding z-score in experiment [19] was 3.07; in experiment [20], 4.08.

In the case of CAGCCTAGGTCAGGGCAAGTATAGGAGGAACGTT, the PBM binding z-score was 2.01 in [1]; 1.35 in experiment [2]; -0.33 in experiment [3]; 0.587 in experiment [4]; -1.01 in experiment [5]; 2.23 in experiment [6]. In addition, the PBM binding z-score was 1.32 in experiment [7]; 1.24 in [8]; -0.349 in [9]; 0.306 in experiment [10]; 1.79 in experiment [11]; 2 in experiment [12]. The PBM binding z-score in [13] was -0.618; in experiment [14] it was -1.17; in [15], 0.755; in experiment [16], 0.56; in [17], -0.274; in [18], 1.19. Besides, the PBM binding z-score in [19] is -0.273; in [20] it was 3.7.

Consider GCTGCTAGGTCAGGTTGGTCAGCTACCGGGTACG, for which the PBM binding z-score is 1.12 in experiment [1]; 0.526 in experiment [2]; -0.544 in experiment [3]; 0.265 in experiment [4]; -0.337 in experiment [5]; 1.4 in experiment [6]. Also, the PBM binding z-score is 0.0957 in experiment [7]; 0.884 in experiment [8]; -0.631 in experiment [9]; 0.221 in experiment [10]; 2.57 in experiment [11]; 2.37 in [12]. For the same sequence, the PBM binding z-score in [13] was -0.857; in [14], -0.886; in experiment [15], 0.811; in [16] it was 0.288; in [17], -0.331; in [18], 0.391. Moreover, the PBM binding z-score was -0.864 in experiment [19] and 3.32 in experiment [20].

Consider CCTCGGAGGACAACAGGACGTCAGAGCTGCCAGA, for which the PBM binding z-score in [1] is 0.0455; in [2] it was -0.556; in [3], -0.533; in experiment [4] it was -0.881; in experiment [5] it was -0.769; in experiment [6], -0.616. Moreover, the PBM binding z-score is 0.187 in [7]; -1.2 in experiment [8]; -0.952 in [9]; -1.19 in [10]; -0.431 in experiment [11]; -0.589 in experiment [12]. Further, the PBM binding z-score in experiment [13] is -0.661; in [14], -1.48; in experiment [15], -0.0308; in experiment [16], -0.587; in [17], -0.482; in experiment [18], -0.32. For the same sequence, the values for the PBM binding z-score in experiment [19] and in experiment [20] were -0.489 and 0.92, respectively.

Take ATATGTAGGTTACATCCGTGTCATTCAGGCTATG: the PBM binding z-score turned out to be 0.799 in experiment [1]; 4.06 in [2]; 0.794 in experiment [3]; 1.81 in [4]; 0.59 in experiment [5]; 3.6 in [6]. In addition, the PBM binding z-score in experiment [7] came to 5.07; in experiment [8], 4.33; in experiment [9], 1.88; in experiment [10] it was 3.27; in experiment [11], 7.68; in experiment [12] it was 7.5. In addition, the PBM binding z-score worked out at 2.03 in [13]; 4.51 in experiment [14]; 1.36 in experiment [15]; 0.878 in experiment [16]; 0.202 in experiment [17]; 0.935 in [18]. For the same sequence, the PBM binding z-score in experiment [19] stood at 0.528; in experiment [20], 1.28.
